Results on 5 compounds are retold here after PubChem BioAssay AID602342 (Broad Institute, 2012).

Molecules are shown by their SMILES. Out of some 340,000 compounds screened, about 1,000 (0.29%) were called active. Only a selection was taken, and actives are over-represented in it overall. Unmarked numbers belong to inactive results.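 How the source made its calls: active means mean replicate activation score at least 90 and every replicate individually at or above 90; inconclusive means only one of the two criteria met; inactive means neither criterion met.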

The nature of the assay: miR-122 Renilla sensor signal increase in Huh7, primary screen, miR-122 inhibitor project, cell-based, single point, plate reader (AID 602342).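 Further: higher luciferase means less miR-122 activity so hits act as miR-122 inhibitors.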 To be noted: Huh7 miR-122 Renilla luciferase sensor, 48 h, active compounds read high; at 12.5 µM unless noted.
Turning to `C[C@]12CC[C@H](O)C[C@H]1CC[C@@H]1C2CC[C@]2(C)[C@@H](C3=CC(=O)OC3)[C@@H](O)C[C@]12O` (stereo not given in full), the activation (reporter increase) is 339% (active).

Consider `C[C@]12CCC3C(CC[C@H]4C[C@@H](O)CC[C@]34C)C1C[C@@H](O)[C@H]2O` (stereo not given in full), for which the activation (reporter increase) was -6.69%. With `C[C@]12CCC3C(CC[C@H]4C[C@@H](O)CC[C@]34C)C1CC[C@@H]2O` (stereo not given in full), the activation (reporter increase) was -9.92%. With `COc1ccc(-n2nnnc2C(c2cccc3ccccc23)N2CCC(n3c(=O)[nH]c4ccccc43)CC2)cc1` (stereo not given) the figure was -6.36%. With `COC(=O)[C@H]1[C@H](CO)[C@H]2Cn3c(ccc(-c4ccccc4F)c3=O)[C@@H]1N2C(=O)C1CCC1` the figure was 3% [at 16.7 µM].
